Test results reported in PubChem BioAssay (EPA / NIEHS).
Records with an inconclusive call do not appear. Active and inactive are the calls of the source. Rule for the calls, unless noted: active = hit-call score of the fitted dose curve at least 0.9, where 1 is the maximum; inconclusive = response in the unintended direction; inactive = score below 0.9.

Experiments:
[1] = ATG_FoxO_CIS: Attagene CIS-FACTORIAL HepG2 Assay for human Forkhead box O (FoxO) (AID 2282943; active = hit-call score of the fitted dose curve at least 0.9, where 1 is the maximum; inactive = score below 0.9); conditions: HepG2 Attagene cis-reporter, FoxO element, mRNA; actives raise or lower the signal
In short: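 Values reflect reporter mRNA induction or loss in HepG2 cells 24 h post-dosing, fitted bidirectionally with DMSO as negative control and baseline. Detection used RT-PCR and fluorescence capillary electrophoresis.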

[2] = ATG_GRE_CIS: Attagene CIS-FACTORIAL HepG2 Assay for human Glucocorticoid Response Elements (GRE) (AID 2282947; active = hit-call score of the fitted dose curve at least 0.9, where 1 is the maximum; inactive = score below 0.9); conditions: HepG2 GRE cis-reporter, Attagene multiplex mRNA; actives raise or lower the signal
In short: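 Cells (HepG2) bearing transfected cis-promoter reporter transcription units were treated with chemical for 24 hours. Reporter mRNA was measured via RT-PCR with capillary electrophoresis, and activity was fitted in both directions relative to DMSO.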

[3] = target: Hypoxia-inducible factor 1-alpha (Homo sapiens) (UniProt Q16665); assay: ATG_HIF1a_CIS: Attagene CIS-FACTORIAL HepG2 Assay for human Hypoxia Inducible Factor 1 (HIF1A) (AID 2282951; active = hit-call score of the fitted dose curve at least 0.9, where 1 is the maximum; inactive = score below 0.9); conditions: HepG2 Attagene cis-factorial HIF1a reporter transcription; actives raise or lower the signal
In short: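 Transient MRTU transfection of human HepG2 liver cells, 24 h compound treatment, then total RNA isolation, oligo(dT) reverse transcription, PCR amplification, fluorescent labelling and capillary electrophoresis of reporter fragments. Gain or loss relative to DMSO.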

[4] = target: Heat shock factor protein 1 (Homo sapiens) (UniProt Q00613); assay: ATG_HSE_CIS: Attagene CIS-FACTORIAL HepG2 Assay for human Heat Shock Transcription Factor 1 (HSE) (AID 2282953; active = hit-call score of the fitted dose curve at least 0.9, where 1 is the maximum; inactive = score below 0.9); conditions: HepG2 HSE cis-reporter, Attagene RNA transcription; actives raise or lower the signal
In short: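 Cells were transfected with cis-element-driven reporter constructs, dosed for 24 h, then total RNA was reverse-transcribed and reporter cDNA amplified, FAM-labelled and digested with HpaI. Fragments were resolved by capillary electrophoresis; gain or loss was fitted against DMSO.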

[5] = ATG_PBREM_CIS: Attagene CIS-FACTORIAL HepG2 Assay for human Phenobarbital-responsive Enhancer Module (PBREM) (AID 2282955; active = hit-call score of the fitted dose curve at least 0.9, where 1 is the maximum; inactive = score below 0.9); conditions: HepG2 PBREM cis-reporter, Attagene multiplexed transcription; actives raise or lower the signal
In short: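 Endogenous transcription factors in human liver HepG2 cells drive a PBREM cis-element reporter, whose transcript level after 24 h treatment is quantified by RT-PCR with capillary electrophoresis; activity fitted in both directions against DMSO.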

[6] = ATG_RORE_CIS: Attagene CIS-FACTORIAL HepG2 Assay for human RAR-related Orphan Receptor Element (RORE) (AID 2282959; active = hit-call score of the fitted dose curve at least 0.9, where 1 is the maximum; inactive = score below 0.9); conditions: HepG2 Attagene cis-factorial RORE reporter, mRNA; actives raise or lower the signal
In short: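 Transient MRTU transfection of human HepG2 liver cells (FuGene 6); 24 h compound exposure; TriZol RNA, oligo(dT) RT, PCR, FAM labeling, HpaI cut, CE fragment analysis. DMSO = negative control/baseline.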

[7] = ATG_M_06_TRANS: Attagene TRANS-FACTORIAL HepG2 Assay for M06 Transcription Factor (Internal Marker) (AID 2282983); conditions: HepG2 Attagene TRANS M06 internal marker reporter
In short: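 Background control endpoint: reporter mRNA from transiently transfected HepG2 after 24 h dosing, detected by RT-PCR with capillary electrophoresis fluorescence. Analysed for gain versus DMSO.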

[8] = ATG_NRF2_ARE_CIS: Attagene CIS-FACTORIAL HepG2 Assay for human Nuclear Factor Erythroid 2 Related Factor 2 (NFR2) response to Antioxidant Response Elements (ARE) (AID 2282992; active = hit-call score of the fitted dose curve at least 0.9, where 1 is the maximum; inactive = score below 0.9); conditions: HepG2 Attagene ARE/NRF2 reporter, transcription factor activity; actives raise or lower the signal
In short: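 Using transiently transfected HepG2 cells exposed for 24 h, reporter mRNA levels were determined by RT-PCR with fluorescent primer extension and capillary electrophoresis, analysed for gain or loss of signal against DMSO.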

[9] = target: Peroxisome proliferator-activated receptor gamma (Homo sapiens) (UniProt P37231); assay: ATG_PPARg_TRANS: Attagene TRANS-FACTORIAL HepG2 Assay for human Peroxisome Proliferator-activated Receptor-gamma (PPARg) (AID 2283007)
In short: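 Transient transfection of HepG2 with GAL4-UAS-driven reporter units; chemical dosing 24 h; total RNA → oligo(dT) RT → PCR with reporter primers → 6-FAM primer extension → HpaI digest 2 h 37 C → capillary electrophoresis. Positive direction vs DMSO.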

[10] = target: Nuclear receptor subfamily 1 group I member 2 (Homo sapiens) (UniProt O75469); assay: ATG_PXR_TRANS: Attagene TRANS-FACTORIAL HepG2 Assay for human Pregnane X Receptor (PXR) (AID 2283008)
In short: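 Multiplexed TRANS reporter panel in HepG2; this component tracks PXR-Gal4-driven reporter mRNA after 24 h dosing, measured by RT-PCR with capillary electrophoresis fluorescence, fitted against DMSO.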

[11] = target: Cellular tumor antigen p53 (Homo sapiens) (UniProt P04637); assay: TOX21_p53_BLA_p3_ratio: Tox21 HCT-116 p53 Agonism Beta-lactamase Assay, Ratio, Phase 3 (AID 2283596)
In short: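 Cells were seeded at 4000/well, rested 5 h at 37C, then dosed with DMSO compound solutions (217-fold dilution) for 16 h. CCF4-AM substrate was loaded for 2 h at room temperature, and the 460/530 nm emission ratio was fitted for gain of signal versus DMSO.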

[12] = target: Cellular tumor antigen p53 (Homo sapiens) (UniProt P04637); assay: TOX21_p53_BLA_p5_ratio: Tox21 HCT-116 p53 Agonism Beta-lactamase Assay, Ratio, Phase 5 (AID 2283599)
In short: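 HCT-116 cells carrying a p53-inducible beta-lactamase reporter were seeded at 4000 cells/well and dosed after 5 h with compound in DMSO (217-fold dilution). After 16 h at 37C, CCF4-AM substrate was added for 2 h, and the 460/530 nm emission ratio was scored as gain-of-signal versus DMSO.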

[13] = TOX21_p53_BLA_p5_viability: Viability Assessment in the Tox21 HCT-116 p53 Agonism Beta-lactamase Assay, Phase 5 (AID 2283600)
In short: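 Workflow: seed 4000 cells per well, wait 5 h, add compounds (DMSO, 217-fold dilution), incubate 16 h, load CCF4-AM 2 h, add CellTiter-Glo, read luminescence after 30 min.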

[14] = target: Cellular tumor antigen p53 (Homo sapiens) (UniProt P04637); assay: TOX21_p53_BLA_p4_ratio: Tox21 HCT-116 p53 Agonism Beta-lactamase Assay, Ratio, Phase 4 (AID 2283601)
In short: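 HCT116 cells carrying an inducible beta-lactamase reporter were plated at 4000 cells/well, rested 5 h, then exposed to compounds in DMSO (217-fold dilution) for 16 h at 37C. CCF4-AM substrate was loaded 2 h at room temperature; 460/530 nm emission ratio scored gain-of-signal versus DMSO.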

[15] = target: human Thyroid Receptor alpha (THRa1), THRA (gene 7067) (UniProt P10827); assay: ATG_THRa1_TRANS: Attagene TRANS-FACTORIAL HepG2 Assay for human Thyroid Receptor alpha (THRa1) (AID 2283014)
In short: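 Reporter transcript induction, read by capillary electrophoresis of 6-FAM-labelled RT-PCR products, reflects activity of a transfected THRa1-Gal4 fusion in HepG2 liver cells. Cells were dosed for 24 h; activity was fitted in the positive direction against DMSO.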

[16] = target: Cellular tumor antigen p53 (Homo sapiens) (UniProt P04637); assay: TOX21_p53_BLA_p2_ratio: Tox21 HCT-116 p53 Agonism Beta-lactamase Assay, Ratio, Phase 2 (AID 2283592)
In short: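 Plated HCT116 p53-bla cells (4000/well) received compound after 5 h, then 16 h at 37C/5% CO2. CCF4-AM added, 2 h RT. Ratio of 460 to 530 nm emission taken as the p53 reporter signal.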

[17] = ATG_M_19_CIS: Attagene CIS-FACTORIAL HepG2 Assay for M19 Transcription Factor (Internal Marker) (AID 2282939; active = hit-call score of the fitted dose curve at least 0.9, where 1 is the maximum; inactive = score below 0.9); conditions: HepG2 Attagene CIS-FACTORIAL M19 internal marker reporter; actives raise or lower the signal
In short: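 Background-control endpoint from a multiplexed HepG2 reporter panel. Cells carrying cis-regulated reporter constructs are treated 24 h, then reporter transcripts are amplified, fluorescently labelled and sized by capillary electrophoresis. DMSO defines baseline.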

[18] = target: Hepatocyte nuclear factor 4-alpha (Homo sapiens) (UniProt P41235); assay: ATG_HNF4a_TRANS: Attagene TRANS-FACTORIAL HepG2 Assay for human Hepatocyte Nuclear Factor 4 alpha (HNF4a) (AID 2282982); conditions: HepG2 HNF4a transactivation reporter, mRNA readout
In short: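 In this trans-factorial format, a chimeric HNF4a-GAL4 fusion drives a GAL4-UAS reporter in transfected HepG2 liver cells. After 24 h treatment, reporter mRNA induction is measured by RT-PCR with capillary electrophoresis, relative to DMSO.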

Measured: AC50

Chain of Hypoxia-inducible factor 1-alpha (Homo sapiens) (Q16665 whole entry, looked up, the tested form may be a part): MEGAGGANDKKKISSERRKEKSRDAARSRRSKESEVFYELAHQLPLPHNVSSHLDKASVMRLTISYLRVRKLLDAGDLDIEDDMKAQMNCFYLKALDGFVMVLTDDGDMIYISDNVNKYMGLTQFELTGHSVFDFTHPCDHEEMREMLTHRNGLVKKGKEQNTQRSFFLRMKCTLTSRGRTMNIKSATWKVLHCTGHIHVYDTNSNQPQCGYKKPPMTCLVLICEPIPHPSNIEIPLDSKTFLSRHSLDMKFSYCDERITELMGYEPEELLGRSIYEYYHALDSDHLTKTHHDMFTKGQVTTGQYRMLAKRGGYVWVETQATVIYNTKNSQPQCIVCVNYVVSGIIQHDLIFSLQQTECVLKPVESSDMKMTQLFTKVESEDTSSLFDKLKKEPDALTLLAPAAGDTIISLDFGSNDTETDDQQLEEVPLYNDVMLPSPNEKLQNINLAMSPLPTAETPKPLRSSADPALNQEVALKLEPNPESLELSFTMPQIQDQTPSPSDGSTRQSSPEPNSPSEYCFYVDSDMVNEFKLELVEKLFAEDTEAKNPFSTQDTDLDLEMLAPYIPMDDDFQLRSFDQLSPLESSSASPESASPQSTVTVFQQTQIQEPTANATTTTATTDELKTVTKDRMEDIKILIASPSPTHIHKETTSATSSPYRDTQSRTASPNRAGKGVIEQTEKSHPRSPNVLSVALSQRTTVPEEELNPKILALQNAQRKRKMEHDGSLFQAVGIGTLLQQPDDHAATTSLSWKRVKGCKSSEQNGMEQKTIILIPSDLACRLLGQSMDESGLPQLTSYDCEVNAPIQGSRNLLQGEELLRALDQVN
Chain of Cellular tumor antigen p53 (Homo sapiens) (P04637 whole entry, looked up): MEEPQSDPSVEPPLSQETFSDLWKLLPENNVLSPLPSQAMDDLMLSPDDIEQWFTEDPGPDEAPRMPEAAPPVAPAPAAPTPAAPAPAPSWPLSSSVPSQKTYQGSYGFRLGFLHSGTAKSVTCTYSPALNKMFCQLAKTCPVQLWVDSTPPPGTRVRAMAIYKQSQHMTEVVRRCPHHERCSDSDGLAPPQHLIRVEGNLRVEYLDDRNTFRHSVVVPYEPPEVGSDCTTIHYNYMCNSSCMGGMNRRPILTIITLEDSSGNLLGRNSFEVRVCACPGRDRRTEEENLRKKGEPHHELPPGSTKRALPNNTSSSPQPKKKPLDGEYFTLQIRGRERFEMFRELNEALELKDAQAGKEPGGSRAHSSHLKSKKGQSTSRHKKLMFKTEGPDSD
Chain of Nuclear receptor subfamily 1 group I member 2 (Homo sapiens) (O75469 whole entry, looked up, the tested form may be a part): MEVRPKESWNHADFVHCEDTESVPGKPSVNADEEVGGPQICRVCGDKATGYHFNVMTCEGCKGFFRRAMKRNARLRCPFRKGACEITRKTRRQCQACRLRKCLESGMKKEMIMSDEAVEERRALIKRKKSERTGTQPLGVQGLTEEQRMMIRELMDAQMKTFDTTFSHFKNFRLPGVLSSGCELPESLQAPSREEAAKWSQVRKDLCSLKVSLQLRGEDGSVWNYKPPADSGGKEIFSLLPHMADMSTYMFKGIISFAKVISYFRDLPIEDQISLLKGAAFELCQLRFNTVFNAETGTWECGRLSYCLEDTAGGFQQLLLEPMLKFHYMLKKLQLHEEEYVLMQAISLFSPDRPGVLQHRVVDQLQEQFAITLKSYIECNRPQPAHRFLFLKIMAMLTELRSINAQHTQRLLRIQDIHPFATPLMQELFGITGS
Chain of Peroxisome proliferator-activated receptor gamma (Homo sapiens) (P37231 whole entry, looked up, the tested form may be a part): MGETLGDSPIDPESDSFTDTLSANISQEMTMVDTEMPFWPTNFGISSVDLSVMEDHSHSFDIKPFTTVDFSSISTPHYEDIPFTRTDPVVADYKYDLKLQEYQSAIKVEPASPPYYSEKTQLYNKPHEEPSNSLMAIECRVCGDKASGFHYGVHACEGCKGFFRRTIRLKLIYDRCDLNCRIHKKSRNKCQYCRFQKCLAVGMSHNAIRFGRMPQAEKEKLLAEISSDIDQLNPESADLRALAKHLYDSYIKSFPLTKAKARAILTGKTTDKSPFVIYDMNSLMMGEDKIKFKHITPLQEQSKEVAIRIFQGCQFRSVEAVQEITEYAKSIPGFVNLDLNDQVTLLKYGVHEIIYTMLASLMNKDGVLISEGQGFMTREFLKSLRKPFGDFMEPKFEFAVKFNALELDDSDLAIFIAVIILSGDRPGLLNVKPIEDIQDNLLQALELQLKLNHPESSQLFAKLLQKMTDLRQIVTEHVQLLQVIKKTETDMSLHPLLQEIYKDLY
Chain of human Thyroid Receptor alpha (THRa1), THRA (gene 7067) (P10827 whole entry, looked up, the tested form may be a part): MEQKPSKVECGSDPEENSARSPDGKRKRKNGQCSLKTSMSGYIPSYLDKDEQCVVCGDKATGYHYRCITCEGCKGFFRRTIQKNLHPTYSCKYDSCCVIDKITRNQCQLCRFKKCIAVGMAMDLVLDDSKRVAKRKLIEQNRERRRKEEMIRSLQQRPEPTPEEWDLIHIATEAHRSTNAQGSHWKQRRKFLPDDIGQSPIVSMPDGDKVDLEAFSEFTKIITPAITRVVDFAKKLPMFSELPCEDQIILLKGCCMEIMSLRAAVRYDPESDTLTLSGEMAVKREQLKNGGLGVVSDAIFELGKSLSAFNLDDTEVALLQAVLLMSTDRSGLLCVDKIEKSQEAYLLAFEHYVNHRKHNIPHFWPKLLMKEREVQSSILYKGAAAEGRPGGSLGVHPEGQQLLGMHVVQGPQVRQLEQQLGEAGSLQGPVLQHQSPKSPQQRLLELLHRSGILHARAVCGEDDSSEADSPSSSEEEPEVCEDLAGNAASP
Chain of Hepatocyte nuclear factor 4-alpha (Homo sapiens) (P41235 whole entry, looked up, the tested form may be a part): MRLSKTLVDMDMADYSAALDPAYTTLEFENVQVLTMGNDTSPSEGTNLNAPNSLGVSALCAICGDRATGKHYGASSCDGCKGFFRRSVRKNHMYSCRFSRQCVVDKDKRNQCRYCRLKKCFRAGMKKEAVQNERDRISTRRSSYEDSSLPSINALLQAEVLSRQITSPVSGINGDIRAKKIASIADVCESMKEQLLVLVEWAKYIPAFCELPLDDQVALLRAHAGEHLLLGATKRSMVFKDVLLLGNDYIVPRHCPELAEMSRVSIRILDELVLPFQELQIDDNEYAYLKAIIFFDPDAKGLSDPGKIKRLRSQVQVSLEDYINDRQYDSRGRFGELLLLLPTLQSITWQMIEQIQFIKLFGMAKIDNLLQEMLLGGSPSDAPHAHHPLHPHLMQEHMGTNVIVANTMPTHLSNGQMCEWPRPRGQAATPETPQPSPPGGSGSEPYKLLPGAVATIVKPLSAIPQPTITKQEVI
Chain of Heat shock factor protein 1 (Homo sapiens) (Q00613 whole entry, looked up, the tested form may be a part): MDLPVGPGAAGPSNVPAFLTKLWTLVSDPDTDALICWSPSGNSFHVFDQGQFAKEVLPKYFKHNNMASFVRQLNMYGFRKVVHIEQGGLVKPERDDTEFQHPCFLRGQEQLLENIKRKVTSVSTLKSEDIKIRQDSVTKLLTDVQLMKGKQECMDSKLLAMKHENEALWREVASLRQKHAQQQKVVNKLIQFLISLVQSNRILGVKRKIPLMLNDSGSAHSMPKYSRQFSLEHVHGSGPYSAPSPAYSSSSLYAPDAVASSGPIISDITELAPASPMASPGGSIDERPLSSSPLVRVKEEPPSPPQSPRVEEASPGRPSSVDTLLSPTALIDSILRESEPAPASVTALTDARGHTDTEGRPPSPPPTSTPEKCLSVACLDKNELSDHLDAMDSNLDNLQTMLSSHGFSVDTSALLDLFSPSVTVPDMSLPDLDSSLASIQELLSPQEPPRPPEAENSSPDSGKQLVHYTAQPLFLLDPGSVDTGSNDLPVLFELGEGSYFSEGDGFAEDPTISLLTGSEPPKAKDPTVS

CC(C)CCCCCCCOP(=O)(Oc1ccccc1)Oc1ccccc1
active: [8] 19.5 µM | [9] 7.95 µM | [10] 0.711 µM
inactive: [1] | [2] | [3] | [4] | [5] | [6] | [7] | [11] | [12] | [13] | [14]

CCCCNP(N)(N)=S
inactive: [1] | [2] | [3] | [8] | [15] | [16] | [11] | [12] | [13] | [14]

CC1(C)CC(=O)CC(C)(C)N1[O]
inactive: [17] | [1] | [3] | [5] | [6] | [18] | [9] | [10] | [16] | [13] | [14]
active: [8] 19.8 µM
